According to PubChem BioAssay AID1159580 (chemical genetic matrix, 2015):
Out of some 5,500 compounds screened, about 2,000 (36%) were called active. About 18% were inconclusive and are not listed. Cut-off read from the data, not from the text of the source: active = normalized growth mostly below about 0.91 (no sharp cut-off); inconclusive = no clear call, values can overlap the other calls; inactive = mostly above about 0.92. Some of the results follow.

Experiment: chemical genetic growth profiling, strain panel (AID 1159580);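 note: tested at 20 µM; growth read once vehicle control cultures reached saturation at 30 °C; 1 = growth at the plate median or of vehicle wells; lower values mean less growth of the strain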
Conditions: growth OD

Measured: normalized growth

C1CCN(CCC2CCCCN2)CC1 (stereo not drawn)
inactive: S. cerevisiae deletion strains, locus YAL013W, strain DEP1, stronger effect = lower value 0.999 | S. cerevisiae deletion strains, locus YBR229C, strain ROT2, stronger effect = lower value 1.01 | S. cerevisiae deletion strains, locus YDL101C, strain DUN1, stronger effect = lower value 0.995 | S. cerevisiae deletion strains, locus YDL134C, strain PPH21, stronger effect = lower value 1 | S. cerevisiae deletion strains, locus YDR150W, strain NUM1, stronger effect = lower value 0.936 | S. cerevisiae deletion strains, locus YEL061C, strain CIN8, stronger effect = lower value 1.02 | S. cerevisiae deletion strains, locus YGR078C, strain PAC10, stronger effect = lower value 1 | S. cerevisiae deletion strains, locus YHR030C, strain SLT2, stronger effect = lower value 1.08 | S. cerevisiae deletion strains, locus YHR087W, strain rtc3, stronger effect = lower value 1 | S. cerevisiae deletion strains, locus YJR043C, strain POL32, stronger effect = lower value 1 | S. cerevisiae deletion strains, locus YJR075W, strain HOC1, stronger effect = lower value 0.998 | S. cerevisiae deletion strains, locus YKL190W, strain CNB1, stronger effect = lower value 0.998 | S. cerevisiae deletion strains, locus YLR039C, strain RIC1, stronger effect = lower value 1.01 | S. cerevisiae deletion strains, locus YLR058C, strain SHM2 (second series), stronger effect = lower value 1.01 | S. cerevisiae deletion strains, locus YLR085C, strain ARP6, stronger effect = lower value 1.01 | S. cerevisiae deletion strains, locus YLR262C, strain YPT6, stronger effect = lower value 1 | S. cerevisiae deletion strains, locus YML094W, strain GIM5, stronger effect = lower value 1.01 | S. cerevisiae deletion strains, locus YMR219W, strain ESC1, stronger effect = lower value 1 | S. cerevisiae deletion strains, locus YMR263W, strain SAP30, stronger effect = lower value 1.01 | S. cerevisiae deletion strains, locus YNL153C, strain GIM3, stronger effect = lower value 1 | S. cerevisiae deletion strains, locus YNL298W, strain CLA4 (second series), stronger effect = lower value 0.981 | S. cerevisiae deletion strains, locus YNL322C, strain KRE1, stronger effect = lower value 0.995 | S. cerevisiae deletion strains, locus YNR030W, strain Alg12, stronger effect = lower value 0.996 | S. cerevisiae deletion strains, locus YOL006C, strain TOP1, stronger effect = lower value 0.964 | S. cerevisiae deletion strains, locus YPL055C, strain LGE1, stronger effect = lower value 0.967 | S. cerevisiae deletion strains, locus YPL241C, strain CIN2, stronger effect = lower value 0.993 | S. cerevisiae deletion strains, locus YPR135W, strain CTF4, stronger effect = lower value 1.08 | S. cerevisiae strains, strain wild type, stronger effect = lower value 0.996
